# Test results as given in PubChem BioAssay (NCATS).
# Unmarked numbers belong to inactive results. Inconclusive results are not listed. Where a call stands in place of a potency, no number is given. Active and inactive are the calls of the source. Unless noted, calls come from the whole dose curve; as a rule, active = well fitted curve in the direction sought with a large enough effect; inconclusive = small, poorly fitted or top-dose-only effect, or another doubt; inactive = no such curve, though single readings can be large; an effect the other way counts as inactive or inconclusive.
# Tests used:
# [1] = Confirmation and Secondary Assay for Modulators of Hemoglobin Beta Chain Splicing at IVS2 654 locus (AID 910);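 note: HeLa cells stably carrying EGFP split by mutant beta-globin IVS2-654 intron; per-well total GFP intensity by laser scanning cytometry after 2-day treatment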
# Summary of the method: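 Readout: per-well total peak green fluorescence (488 nm ex, 500–520 nm em) from objects 5–250 µm, reflecting correct splicing of an EGFP-654 reporter. Compounds were applied for 2 days at 37 °C to overnight-plated HeLa EGFP-654 cells; controls were DMSO and 500 nM IVS2-654 PNA.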
# [2] = molecular target: Cytochrome P450 3A4 (Homo sapiens) (UniProt P08684); assay: qHTS Assay for Inhibitors and Substrates of Cytochrome P450 3A4 (AID 884); note: nearly all actives have a fitted effect of over 50% in size; note: potency is the fitted concentration of half-maximal effect
# Sequence of Cytochrome P450 3A4 (Homo sapiens) (P08684 whole entry, looked up): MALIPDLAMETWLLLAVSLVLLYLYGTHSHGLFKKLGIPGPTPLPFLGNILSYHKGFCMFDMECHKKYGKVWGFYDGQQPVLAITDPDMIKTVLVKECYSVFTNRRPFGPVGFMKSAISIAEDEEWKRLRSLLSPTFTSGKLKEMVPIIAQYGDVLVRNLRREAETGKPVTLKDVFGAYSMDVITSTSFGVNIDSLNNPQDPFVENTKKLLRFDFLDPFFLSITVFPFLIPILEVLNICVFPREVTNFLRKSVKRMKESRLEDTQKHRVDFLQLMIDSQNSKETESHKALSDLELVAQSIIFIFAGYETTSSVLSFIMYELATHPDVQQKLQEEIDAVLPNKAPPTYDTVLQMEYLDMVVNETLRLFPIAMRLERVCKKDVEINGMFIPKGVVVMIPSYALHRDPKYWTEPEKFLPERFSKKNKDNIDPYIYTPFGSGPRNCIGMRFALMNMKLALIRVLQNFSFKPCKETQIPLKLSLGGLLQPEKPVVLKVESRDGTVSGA
# Summary of the method: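 Luminescent readout of luciferin produced by CYP3A4 (20 nM) dealkylation of Luciferin-PPXE, 25 uM (its KM). NADPH-driven reaction ran 60 min at RT after 10 min compound preincubation; data scaled to 57 uM ketoconazole as 100% inhibition.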
# [3] = molecular target: Cytochrome P450 2D6 (Homo sapiens) (UniProt P10635); assay: qHTS Assay for Inhibitors and Substrates of Cytochrome P450 2D6 (AID 891); note: nearly all actives have a fitted effect of over 60% in size; note: potency is the fitted concentration of half-maximal effect;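 for activity change, negative = inhibition: luciferin methyl ether substrate demethylated by CYP2D6 with NADPH regeneration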
# Sequence of Cytochrome P450 2D6 (Homo sapiens) (P10635 whole entry, looked up): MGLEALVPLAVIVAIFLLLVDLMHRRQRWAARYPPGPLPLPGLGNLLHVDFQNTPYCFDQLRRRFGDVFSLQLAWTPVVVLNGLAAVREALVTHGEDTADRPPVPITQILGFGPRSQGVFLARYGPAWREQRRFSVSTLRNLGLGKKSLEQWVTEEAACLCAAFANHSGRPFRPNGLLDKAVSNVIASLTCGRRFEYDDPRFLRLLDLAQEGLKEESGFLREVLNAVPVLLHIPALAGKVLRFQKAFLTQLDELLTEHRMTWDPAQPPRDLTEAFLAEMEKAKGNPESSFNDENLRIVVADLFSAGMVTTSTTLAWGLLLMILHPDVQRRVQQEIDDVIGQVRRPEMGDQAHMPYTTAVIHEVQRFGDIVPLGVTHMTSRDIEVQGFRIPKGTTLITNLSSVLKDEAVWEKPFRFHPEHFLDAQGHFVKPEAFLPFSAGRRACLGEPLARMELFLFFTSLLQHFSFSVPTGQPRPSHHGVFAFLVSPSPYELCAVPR
# Summary of the method: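 Luminescent read-out of luciferin formed by 5 nM human CYP2D6 demethylating 30 uM Luciferin-ME EGE (Km level) over 60 min at room temperature after NADPH regeneration addition. Data normalized to full inhibition by 1.43 uM quinidine.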
# [4] = Cellular Toxicity (caspase-3) HUV-EC-C (AID 656)
# Summary of the method: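 Luminescent caspase-3/7 activation (aminoluciferin substrate cleavage) in HUV-EC-C cells after 16 hr compound exposure, 37°C. Signal normalized to DMSO basal and 100 uM tamoxifen as 100%; AC50 from concentration-response fitted with the Hill equation.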
# [5] = Cellular Toxicity (caspase-3) SHSY5Y (AID 657); note: potency is the fitted concentration of half-maximal effect
# Summary of the method: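 Luminescent caspase-3/7 readout (aminoluciferin release) in SH-SY5Y cells after 16 h compound exposure in complete medium. Activity scaled between DMSO basal and 10 uM staurosporine as 100%; concentration-response fitted to Hill equation for AC50.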
# [6] = Cellular Toxicity (caspase-3) BJ (AID 658); settings: Potency: caspase-3 activation; note: potency is the fitted concentration of half-maximal effect
# Summary of the method: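 Caspase-Glo 3/7 luminescence, read 1 hr after reagent at room temperature, in normal BJ fibroblasts exposed 16 hours at 37 °C. AC50 values from Hill-equation concentration-response, scaled between DMSO basal and 10 uM staurosporine as 100%.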
# [7] = Cellular Toxicity (caspase-3) MRC-5 (AID 659)
# Summary of the method: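 Luminescent Caspase-Glo 3/7 read-out (1 h, room temperature) after a 16 h, 37 °C compound exposure of MRC-5 lung fibroblasts at 1500 cells/well. Concentration-response AC50 from Hill equation; 0% DMSO, 100% 10 uM staurosporine.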
# [8] = Cellular Toxicity (caspase-3) Mesangial (AID 660);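 note: combined caspase 3 and 7 activity read by Caspase-Glo luminescence; cells exposed to compound for 16 h before the caspase read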
# Summary of the method: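 AC50 values come from Hill-equation fits of caspase 3/7 activation, measured as Caspase-Glo luminescence in human glomerular mesangial cells exposed to compound for 16 h at 37 °C; 100% set by 100 uM tamoxifen.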
# [9] = Cellular Toxicity (caspase-3) SK-N-SH (AID 661); settings: SK-N-SH caspase-3 activation, qHTS; caspase-3 activation: at 91.7 µM (top of the series), DMSO as zero, staurosporine as full; note: potency is the fitted concentration of half-maximal effect
# Summary of the method: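 Apoptosis readout in SK-N-SH neuroblastoma: Caspase-Glo 3/7 luminescence following 16 hr treatment in complete culture medium. Normalization used DMSO and 10 uM staurosporine controls.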
# [10] = Cellular Toxicity (caspase-3) H-4-II-E (AID 663);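 note: cells exposed to compound for 16 hr before readout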
# Summary of the method: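 Caspase 3/7 activation measured by luminescent aminoluciferin substrate cleavage after 16 hr compound treatment of H-4-II-E cells in complete medium. Increase normalized between DMSO (basal) and 100 uM tamoxifen (100%); Hill-equation AC50 from concentration-response.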
# [11] = Cellular Toxicity (caspase-3) Hek293 (AID 664); settings: HEK293 caspase-3 activation, DMSO = 0%, 100 µM tamoxifen = 100%; at 92.2 µM (top of the series);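 note: cells exposed to compound for 16 h at 37 °C before readout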
# Summary of the method: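 Apoptosis readout: Caspase-Glo 3/7 signal in human HEK293 cells following 16-hour compound incubation. Responses scaled between DMSO baseline and 100 uM tamoxifen.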
# [12] = Cellular Toxicity (caspase-3) N2a (AID 665);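 note: compound exposure lasted 16 h at 37 °C before readout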
# Summary of the method: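 Concentration-response qHTS: compound-induced caspase-3/7 luminescence in N2a cells (16 h, 37 °C), relative to DMSO and 10 uM staurosporine controls; AC50 obtained using the standard Hill equation.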
# [13] = Cellular Toxicity (caspase-3) NIH 3T3 (AID 666)
# Summary of the method: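 Activity: caspase-3/7 induction, NIH 3T3 cells, 16 hr treatment at 37°C, luminescent Caspase-Glo detection; AC50 via Hill equation.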
# [14] = Cell Viability - LYMP2-001 (AID 921);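 note: cells exposed to compound for 24 h at 37 °C; nearly all actives have a fitted effect of over 70% in size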; note: potency is the fitted concentration of half-maximal effect
# Summary of the method: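 CellTiter-Glo luminescence (intracellular ATP) after 24 hr compound exposure at 37 C, 2500 lymphoblastoid cells/well in complete medium. AC50 fitted with standard Hill equation; tetraoctylammonium bromide positive control.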
# [15] = molecular target: Cytochrome P450 3A4 (Homo sapiens) (UniProt P08684); assay: qHTS Assay for Activators of Cytochrome P450 3A4 (AID 885); note: nearly all actives have a fitted effect of over 65% in size; note: potency is the fitted concentration of half-maximal effect
# Summary of the method: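 CYP3A4 activity: Luciferin-PPXE O-dealkylation, 25uM substrate, 200mM KPO4, RT throughout. Read-out is luciferase luminescence; higher values reflect activation.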
# [16] = molecular target: Cytochrome P450 2C9 (Homo sapiens) (UniProt P11712); assay: qHTS Assay for Inhibitors and Substrates of Cytochrome P450 2C9 (AID 883); note: nearly all actives have a fitted effect of over 60% in size; note: potency is the fitted concentration of half-maximal effect
# Sequence of Cytochrome P450 2C9 (Homo sapiens) (P11712 whole entry, looked up): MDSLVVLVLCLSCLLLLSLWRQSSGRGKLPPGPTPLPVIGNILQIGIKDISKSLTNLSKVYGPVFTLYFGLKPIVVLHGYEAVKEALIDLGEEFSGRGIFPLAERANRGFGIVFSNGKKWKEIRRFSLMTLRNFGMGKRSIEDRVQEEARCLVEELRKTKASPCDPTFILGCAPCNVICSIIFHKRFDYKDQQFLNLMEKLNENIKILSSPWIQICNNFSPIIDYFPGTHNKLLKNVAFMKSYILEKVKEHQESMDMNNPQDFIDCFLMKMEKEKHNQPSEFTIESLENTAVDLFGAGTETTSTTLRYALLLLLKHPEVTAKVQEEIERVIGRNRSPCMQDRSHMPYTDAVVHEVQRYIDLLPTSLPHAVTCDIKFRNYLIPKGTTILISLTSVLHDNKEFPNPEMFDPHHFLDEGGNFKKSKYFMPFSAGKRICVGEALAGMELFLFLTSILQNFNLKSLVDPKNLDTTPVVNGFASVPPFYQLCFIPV
# Summary of the method: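 Inhibition of CYP2C9 is scored as loss of luminescence, with 57uM sulphaphenazole defining 100% inhibition. Substrate Luciferin-H is used at 100uM, equal to its KM; enzyme at 10nM in 25mM KPO4, 60 min at 37C with NADPH regeneration.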
# [17] = molecular target: Cytochrome P450 2C19 (Homo sapiens) (UniProt P33261); assay: qHTS Assay for Inhibitors and Substrates of Cytochrome P450 2C19 (AID 899); settings: recombinant CYP2C19, luciferin-H EGE luminescence; note: potency is the fitted concentration of half-maximal effect; nearly all actives have a fitted effect of over 60% in size
# Sequence of Cytochrome P450 2C19 (Homo sapiens) (P33261 whole entry, looked up): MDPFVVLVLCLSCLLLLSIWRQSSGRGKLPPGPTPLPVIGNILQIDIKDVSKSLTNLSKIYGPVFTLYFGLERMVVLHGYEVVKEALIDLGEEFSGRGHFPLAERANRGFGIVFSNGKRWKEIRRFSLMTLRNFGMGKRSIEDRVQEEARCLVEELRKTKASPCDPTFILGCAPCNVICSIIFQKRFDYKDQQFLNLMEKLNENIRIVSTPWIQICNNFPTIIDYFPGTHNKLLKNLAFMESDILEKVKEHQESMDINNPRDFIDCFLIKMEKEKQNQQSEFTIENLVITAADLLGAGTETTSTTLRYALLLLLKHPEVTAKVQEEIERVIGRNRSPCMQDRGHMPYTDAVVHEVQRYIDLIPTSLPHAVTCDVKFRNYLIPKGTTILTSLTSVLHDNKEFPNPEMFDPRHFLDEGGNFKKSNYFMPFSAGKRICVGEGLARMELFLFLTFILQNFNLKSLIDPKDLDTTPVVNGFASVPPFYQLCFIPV
# Summary of the method: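 5nM enzyme + 10uM Luciferin-H EGE (=KM), 50mM KPO4; cpd pin-transferred, 10 min 37C; NADPH regen, 60 min 37C; stopped w/ luciferin detection reagent, 20 min; luminescence. Normalized to 57uM ketoconazole (AC100).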
# [18] = molecular target: Guanine nucleotide-binding protein G(i) subunit alpha-1 (Homo sapiens) (UniProt P63096); assay: qHTS Assay for Inhibitors of RGS12 GoLoco Motif Activity (Green Fluorophore) (AID 879);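 note: negative values mean loss of peptide binding seen as reduced polarization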
# Sequence of Guanine nucleotide-binding protein G(i) subunit alpha-1 (Homo sapiens) (P63096 whole entry, looked up): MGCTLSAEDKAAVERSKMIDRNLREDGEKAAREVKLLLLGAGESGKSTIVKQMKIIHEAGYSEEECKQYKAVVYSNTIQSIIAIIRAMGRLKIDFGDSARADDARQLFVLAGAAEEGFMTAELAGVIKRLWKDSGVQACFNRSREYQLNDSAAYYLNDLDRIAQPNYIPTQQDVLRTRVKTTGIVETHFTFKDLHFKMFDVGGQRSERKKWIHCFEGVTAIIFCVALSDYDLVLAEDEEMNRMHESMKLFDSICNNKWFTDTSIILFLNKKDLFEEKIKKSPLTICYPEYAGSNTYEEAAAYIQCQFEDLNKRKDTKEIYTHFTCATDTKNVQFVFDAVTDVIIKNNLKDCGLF
# Summary of the method: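 A drop in FITC polarization marked displacement of the FITC-tagged RGS12 GoLoco peptide (10 nM) from Gαi1 (50 nM). Compounds were incubated 10 min at room temperature in Tris pH 7.5 buffer containing 150 mM NaCl, 0.1 mM GDP and 0.05% NP40; unlabeled peptide titration served as control.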
# [19] = qHTS Assay for Identification of Small Molecule Agonists for Hypoxia Response Element Signaling Pathway (AID 914; active = well fitted activation curve with a large enough effect in the signal ratio, with a control signal flat, not every such curve was filed as active; the % refers to the signal ratio); settings: ME-180 (cervical carcinoma) HRE-bla reporter, beta-lactamase ratio, CoCl2, 17 h; active compounds read high
# Summary of the method: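 HRE-bla ME-180 cells, overnight plating in Opti-MEM with 0.5% dialyzed FBS; cpd titration + EC50 CoCl2, 17 h, 37 degrees Celsius; CCF4 2.5 h RT; 460/530 nm ratio; AC50.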
smiles,measurement,setting,value
O=C(O)CCC(=O)c1ccc(-c2ccccc2)cc1,Potency,[1],inactive
C=CC(C)(O)CC/C=C(\C)CCC=C(C)C (stereo unspecified),Potency,[2],inactive
same,Potency,[1],inactive
CCOC(=O)C1=C(COCCN)NC(C)=C(C(=O)OC)C1c1ccccc1Cl (stereo unspecified),Potency,[1],inactive
CCCCC[C@H](O)/C=C/[C@H]1[C@H](O)CC(=O)[C@@H]1C/C=C\CCCC(=O)O,Potency,[2],inactive
Cc1c(O)c(=O)ccn1C,"activity change, negative = inhibition",[2],-11.6% [at 11.4 µM]
same,Potency,[3],inactive
O=c1n(CC2CO2)c(=O)n(CC2CO2)c(=O)n1CC1CO1 (stereo unspecified),outcome,[4],inactive
same,Potency,[5],12.6 µM (active)
same,Potency,[6],inactive
same,outcome,[7],inactive
same,outcome,[8],inactive
same,Potency,[9],15.8 µM (active)
same,outcome,[10],inactive
same,caspase-3 activation,[11],3.19%
same,outcome,[12],inactive
same,outcome,[13],inactive
same,Potency,[2],inactive
same,Potency,[14],31.6 µM (active)
COc1cc(S(C)=O)ccc1-c1nc2ncccc2[nH]1 (stereo unspecified),Potency,[2],inactive
same,Potency,[1],inactive
N#Cc1ccc2c(c1)N(CCCN1CCC(O)CC1)c1ccccc1S2,Potency,[2],inactive
same,Potency,[1],inactive
CC(=O)Oc1cccc2c1C(=O)c1c(OC(C)=O)cc(C(=O)O)cc1C2=O,Potency,[2],inactive
same,Potency,[1],inactive
CCCOc1cc(N)ccc1C(=O)OCCN(CC)CC,Potency,[3],2 µM (active)
CC[C@H]1OC(=O)[C@H](C)[C@@H](O[C@H]2C[C@@](C)(OC)[C@@H](O)[C@H](C)O2)C(C)[C@@H](O[C@@H]2O[C@H](C)C[C@H](N(C)C)[C@@H]2O)[C@](C)(OC)C[C@@H](C)C(=O)[C@H](C)[C@@H](O)[C@]1(C)O (stereo partly specified),Potency,[1],inactive
CC(C)c1nc(N(C)S(C)(=O)=O)nc(-c2ccc(F)cc2)c1/C=C/C(O)CC(O)CC(=O)O (stereo unspecified),Potency,[15],inactive
same,Potency,[1],inactive
CC(=O)Oc1cccc(C(=O)O)c1OC(C)=O,Potency,[2],inactive
same,Potency,[1],inactive
O=C1c2ccccc2C(=O)c2c1ccc(O)c2O,Potency,[15],inactive
same,Potency,[1],inactive
Cc1cc(-c2ccc(N=Nc3ccc4c(S(=O)(=O)O)cc(S(=O)(=O)O)c(N)c4c3O)c(C)c2)ccc1N=Nc1ccc2c(S(=O)(=O)O)cc(S(=O)(=O)O)c(N)c2c1O,Potency,[16],7.94 µM (active)
same,Potency,[2],15.8 µM (active)
same,Potency,[15],inactive
same,Potency,[3],15.8 µM (active)
same,Potency,[17],0.199 µM (active)
C[C@@](Cc1ccc(O)c(O)c1)(NN)C(=O)O,outcome,[18],inactive
same,Potency,[15],inactive
CC1CCCC(C)N1NC(=O)c1ccc(Cl)c(S(N)(=O)=O)c1 (stereo unspecified),Potency,[2],inactive
same,Potency,[1],inactive
C=C1C(CCl)(CCl)C2(Cl)C(Cl)C(Cl)C1(Cl)C2(Cl)Cl (stereo unspecified),Potency,[5],39.8 µM (active)
same,Potency,[6],63.1 µM (active)
same,caspase-3 activation,[9],90.5% (active)
same,caspase-3 activation,[11],252% (active)
same,outcome,[13],inactive
same,Potency,[2],5.01 µM (active)
same,Potency,[15],inactive
same,Potency,[14],39.8 µM (active)
O=C(O)[C@H]1CN(C/C=C/P(=O)(O)O)CCN1,Potency,[2],inactive
O=C(O)Cc1nn(Cc2ccc(Br)cc2F)c(=O)c2ccccc12,Potency,[16],inactive
Cc1cccc(C)c1NC(=O)C1CCCCN1C (stereo unspecified),Potency,[15],inactive
same,Potency,[1],inactive
same,activation,[19],5.97%
O=C(O)[C@H]1C(=CCO)O[C@H]2CC(=O)N12,Potency,[2],inactive
same,Potency,[1],inactive
O=C(O)Cc1cc(I)c(Oc2ccc(O)c(I)c2)c(I)c1,Potency,[16],5.01 µM (active)
CC(=O)N=c1sc(S(N)(=O)=O)nn1C,Potency,[2],inactive
same,Potency,[1],inactive
Nc1ncnc2c1ncn2[C@H]1CC[C@@H](CO)O1,outcome,[4],inactive
same,Potency,[5],inactive
same,Potency,[6],inactive
same,outcome,[7],inactive
same,outcome,[8],inactive
same,Potency,[9],inactive
same,outcome,[10],inactive
same,caspase-3 activation,[11],2.37%
same,outcome,[12],inactive
same,outcome,[13],inactive
same,Potency,[2],inactive
same,Potency,[1],inactive
same,Potency,[14],inactive
CC1CCC(NC(=O)N(CCCl)N=O)CC1 (stereo unspecified),Potency,[2],inactive
same,Potency,[1],inactive
CC(=O)[C@H]1CC[C@H]2[C@@H]3C=CC4=CC(=O)CC[C@@]4(C)[C@H]3CC[C@]12C,Potency,[2],inactive
same,Potency,[15],7.94 µM (active)
CCCc1nc(C(C)(C)O)c(C(=O)OCc2oc(=O)oc2C)n1Cc1ccc(-c2ccccc2-c2nn[nH]n2)cc1,Potency,[15],inactive
same,Potency,[1],inactive
CC(=O)Nc1ccc(OC(=O)c2ccccc2O)cc1,Potency,[2],inactive
same,Potency,[1],inactive
Cc1cc(C)c(NC(=O)C[C@H](CC(=O)O)c2cccc3ccccc23)c(C(=O)N2CCC3(CCCC3)CC2)c1,outcome,[18],inactive
same,Potency,[15],inactive
CCSc1ccc2c(c1)N(CCCN1CCN(C)CC1)c1ccccc1S2,Potency,[15],inactive
same,Potency,[3],2.51 µM (active)
CN1CCc2c(c3ccccc3n2Cc2ccccc2)C1,Potency,[3],3.16 µM (active)
same,Potency,[1],inactive
NCC(O)CC(=O)O (stereo unspecified),Potency,[2],inactive
same,Potency,[1],inactive
O=C(CCCCCCCCCCCCC1CCCC1)Nc1ccc(S(=O)(=O)c2ccc(NC(=O)CCCCCCCCCCCCC3CCCC3)cc2)cc1,Potency,[15],inactive
same,Potency,[1],inactive
